From PubChem
CYP2C9 activ = CYP2C9 (human) activation; activation factor at 5 µM; recombinant CYP2C9, luciferin-H conversion, luminescence; hits give high values; factor 1 = untreated enzyme, 0 = blocked; actives 1.4% (n = 96,000);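 active means activation factor of 2 or more for CYP2C9 at a 5 µM dose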;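 further: 0 = sulfaphenazole-blocked wells and 1 = vehicle-only wells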
Target sequence (P11712 whole entry, looked up): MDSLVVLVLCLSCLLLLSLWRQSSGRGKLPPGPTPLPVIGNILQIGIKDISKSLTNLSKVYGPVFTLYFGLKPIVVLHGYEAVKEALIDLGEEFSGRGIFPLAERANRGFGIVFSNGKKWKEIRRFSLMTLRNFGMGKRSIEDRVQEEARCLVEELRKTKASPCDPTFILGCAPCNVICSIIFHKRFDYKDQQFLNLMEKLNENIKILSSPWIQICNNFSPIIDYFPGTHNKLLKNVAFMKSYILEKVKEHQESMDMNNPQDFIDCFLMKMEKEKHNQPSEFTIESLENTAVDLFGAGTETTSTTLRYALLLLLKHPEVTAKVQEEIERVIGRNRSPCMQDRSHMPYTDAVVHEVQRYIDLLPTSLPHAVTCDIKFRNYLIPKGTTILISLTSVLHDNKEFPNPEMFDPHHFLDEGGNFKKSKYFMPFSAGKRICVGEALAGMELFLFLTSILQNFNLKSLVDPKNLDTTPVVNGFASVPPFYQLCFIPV
CYP2C19 inh = blocks human cytochrome P450 2C19; actives 21% (n = 96,000); CYP2C19 Supersomes, luciferin-H EGE luminescence, 30 min; P33261; inhibition, % at 5 µM;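 active means CYP2C19 inhibition above a set limit at 5 µM in the primary screen, cut at about 50% in these data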;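 further: plate controls were negative control wells for no effect and 2.5 mM tranylcypromine positive control for full effect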
CYP2C19 activ = increases human CYP2C19 enzyme activity; recombinant CYP2C19, luciferin-H EGE luminescence; hits give high values; 0 = fully inhibited enzyme, 1 = untreated enzyme; P33261; activation factor at 5 µM; 96,000 tested, under 10 active;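 active means activation factor of at least 2 at 5 µM in the primary screen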;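 further: 0 = wells with 2.5 mM tranylcypromine and 1 = vehicle-only wells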
CYP2C9 inhib = human CYP2C9 inhibition. inhibition, % at 5 µM. P11712. actives 20% (n = 96,000). CYP2C9 Supersomes, luciferin-H conversion, luminescence. AID 777;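 active means blocking of liver enzyme CYP2C9 beyond about 50% at 5 µM, limit read from the data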
PostGolgi ctrl = growth of the yeast control strain, post-Golgi counter-screen; efflux-deficient yeast background strain, growth absorbance A615, 16 h; inhibition, % at 10 µM; actives 5% (n = 98,000); AID 738
PostGolgi yeast = growth inhibition of a yeast mutant, post-Golgi transport screen; post-Golgi transport phenotypic cell assay; inhibition, % at 10 µM; actives 0.9% (n = 98,000);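 further: yeast cells grown in 1536-well plates; yeast grown about 18 h at 30C before absorbance read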
Starred values were filed as active, the others as inactive; . = no result shown. This is a sample that favours compounds with a hit; in the whole collection about 32% have one here. Unless noted, no stated cut-off is given here; in the data, active means inhibition above about 30%; inactive means the rest.

SMILES	CYP2C9 activ	CYP2C19 inh	CYP2C19 activ	CYP2C9 inhib	PostGolgi ctrl	PostGolgi yeast
Cc1cccc2cc(COC(=O)c3cccnc3)c(=O)[nH]c12	0.6	52*	0.5	39	9	1
CC1CC(C)CN(c2cc(=O)n(Cc3ccc(F)cc3)c(=O)[nH]2)C1 (stereo not given)	1	-10	1.1	2	-3	7
COc1ccc(CN2CCN(C(=O)c3cccnc3)CC2)cc1Br	0.5	94*	0.1	47	0	1
Cc1[nH]nc2c1C1(CCN(C(=O)c3ccccc3)CC1)C(C#N)=C(N)O2	1.1	-2	1	-12	5	6
CC(C)(C)SCCNS(=O)(=O)c1ccc2ccccc2c1	2.7*	86*	0.1	-166	18	20
CCN1C(=O)/C(=C/N(C(C)=O)c2ccccc2)N(c2ccccc2)C1=S	0	63*	0.4	95*	28	-8
O=C(CSc1nc(-c2ccco2)cc(C(F)(F)F)n1)NCCCn1ccnc1	0	91*	0.1	96*	2	-6
CN(C/C(O)=C(\C#N)c1ccccc1)C1CCCCC1	1	40	0.6	0	-2	-5
CCCCC(=O)c1c(O)c2ccccc2oc1=O	0.8	-10	1.1	21	3	1
Cn1c(SCC(=O)Nc2cc(=O)n(C)c(=O)n2C)nnc1C12CC3CC(CC(C3)C1)C2	1.2	-20	1.2	-20	.	.
CCOc1ccc(Cn2c(=O)oc3ccc(C)cc32)cc1OC	0.6	64*	0.4	39	4	-8
CCC(=O)N1CCN(c2ccc(NC(=O)c3ccc(-c4ccccc4)cc3)cc2)CC1	1.1	-7	1.1	-10	-4	-2
CC(=O)CC1(O)C(=O)N(Cc2ccccc2)c2ccccc21 (stereo not given)	0.9	36	0.6	13	10	-2
COc1cc2c(cc1NC(=O)COc1ccccc1OC)oc1ccccc12	0.8	1	1	16	6	-4
COc1cccc(C2(O)CCN(C(=O)c3cccs3)CC2)c1	0.7	46	0.5	25	-1	-7
O=C(c1ccco1)N1CCN(C(=O)C2CCCO2)CC1 (stereo not given)	.	.	.	.	17	-2
N#CC1=C(N)Oc2cc(O)ccc2C1c1ccccc1 (stereo not given)	0.2	65*	0.3	77*	10	-9
COc1cc2c(cc1OC)C(c1ccc(-c3ccc(Cl)cc3Cl)o1)=NCC2	0.4	29	0.7	56*	17	1
Cc1nn(-c2ccc(F)cc2)c(Cl)c1/C=C(\CCC(=O)O)c1nc2ccccc2s1	0.8	6	0.9	17	10	2
O=C(c1ccc2nccnc2c1)N1CCN(Cc2ccc3c(c2)OCO3)CC1	1.1	-3	1	-10	14	9
COc1ccc(N2CCCn3c2nc2c3c(=O)n(CCCc3ccccc3)c(=O)n2C)cc1	.	.	.	.	14	25
NC(=O)c1cc(-c2ccccc2)sc1NC(=O)Cc1ccc(S(=O)(=O)N2CCOCC2)s1	0.5	14	0.9	52*	8	7
Clc1cc(Br)ccc1OCCOCCN1CCOCC1	1	81*	0.2	-2	14	53*
O=C(CCN1C(=O)C2C3C=CC(C4CC34)C2C1=O)Oc1cccc2cccnc12 (stereo not given)	1	15	0.9	-2	6	3
CCOc1ccc2nc(NC(=O)CSc3ccc(Cl)cc3)sc2c1	0.4	6	0.9	63*	1	3
SMILES	CYP2C9 activ	CYP2C19 inh	CYP2C19 activ	CYP2C9 inhib	PostGolgi ctrl	PostGolgi yeast
O=C(CCCSc1nc(-c2ccco2)cc(C(F)(F)F)n1)Nc1ccc2c(c1)OCO2	0.2	48	0.5	79*	10	-1
O=C(c1ccccc1)N1CCCCC(Sc2nnc3ccccn23)C1=O (stereo not given)	1	11	0.9	0	31*	-2
O=C(CCCn1c(=S)[nH]c2cc3c(cc2c1=O)OCO3)NC1CC1	0.7	-3	1	29	8	-1
CCNc1nc(SCc2ccccc2)nc(N2CCOCC2)n1	0.3	82*	0.2	68*	14	15
O=C(NCc1ccc(N2CCCC2=O)cc1)c1cnccn1	1	15	0.8	-2	-4	0
CN1CCN(S(=O)(=O)c2ccc(NC(=O)c3csc4ccccc34)cc2)CC1	0.6	29	0.7	36	20	-6
CC(=O)c1cccc(NC(=O)N2CCCC2C(=O)Nc2c(C)cccc2C)c1 (stereo not given)	0.9	2	1	8	10	5
c1coc(CNCC2OCCc3ccccc32)c1 (stereo not given)	1.1	46	0.5	-11	0	0
O=C(c1ccc2c(c1)OCO2)N(CC1CCCO1)C1(C(=O)NC2CCCCC2)CCCCC1 (stereo not given)	0.3	70*	0.3	71*	1	0
COc1cccc(-n2nnc3c(=O)n(CC(=O)N4CCCc5ccccc54)cnc32)c1	1.1	-6	1.1	-7	0	-9
Nc1cc(Cl)c(N)cc1Cl	1.1	-2	1	-14	11	1
O=C(C(Cc1ccccc1)n1cccc1)N1CCCCC1 (stereo not given)	1.1	45	0.6	-6	7	-5
COc1ccc(CN2C(=O)C3C4C=CC(C4)C3C2=O)cc1 (stereo not given)	0.9	16	0.8	8	8	2
CCOC(=O)C1CCN(S(=O)(=O)c2ccc(C)cc2)CC1	0.7	81*	0.2	27	13	25
CCC(C)NC(=O)c1ccccc1NC(=O)COc1ccc(OC)cc1 (stereo not given)	0.3	51*	0.5	73*	2	6
NC(=O)C1CCN(C(=O)CSc2ccccn2)CC1	1.2	-5	1	-16	4	-2
CC(C)OCCCNS(=O)(=O)c1ccc2c(c1)oc(=O)n2C	1.1	37	0.6	-13	-5	-5
O=C(CN1C(=O)CC(c2ccccc2)=Nc2ccccc21)NCc1ccco1	0.3	40	0.6	71*	3	10
CN1C(=O)C2(NCCc3c2[nH]c2ccccc32)c2ccccc21 (stereo not given)	0.9	81*	0.2	15	-1	7
Cc1cccc(C)c1-n1c(C)cc(/C=N/NC(N)=S)c1C	0.1	91*	0.1	93*	28	3
Cc1csc(NC(=O)c2c(-c3c(Cl)cccc3Cl)noc2C)n1	0.1	83*	0.2	89*	-2	-4
